The results in this text go back to PubChem BioAssay (NCI).

The panel holds about 83,000 compounds, 20% with a hit somewhere; the sample as a whole holds those more often.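 Plates (96-well) were seeded with cells, treated with compound at one concentration, and incubated for 48 hours before percent growth was determined.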 Unmarked numbers belong to inactive results. The source made the active and inactive calls. Rule for the calls: active = growth percent below 10; inactive = the rest.

Among the test systems are SR leukemia; RPMI-8226 leukemia; OVCAR-8 ovarian; OVCAR-5 ovarian; OVCAR-4 ovarian; SK-OV-3 ovarian; IGROV1 ovarian; OVCAR-3 ovarian; NCI/ADR-RES ovarian; T-47D breast; BT-549 breast; MDA-MB-435 melanoma; SW-620 colon; MCF7 breast; HCT-116 colon; HCC-2998 colon; KM12 colon; HS 578T breast.
What all share (test): NCI-60 one-dose screen, 48 h (100 = growth as untreated, 0 = no growth, -100 = all killed)
Conditions in all cases: 10 µM unless noted

As to `CCN1C(=O)/C(=C/N2N=C(c3ccc(Cl)cc3)CC2c2ccc(OC)cc2)SC1=S` (stereo not drawn), the growth in the test on SR leukemia is 84.2%; with RPMI-8226 leukemia it was 101%; in the test with OVCAR-8 ovarian it was 93.1%; in the test on OVCAR-5 ovarian, 101%; in the test on OVCAR-4 ovarian, 84.4%; in the test on SK-OV-3 ovarian, 87.4%. For the same compound, the growth in the test on IGROV1 ovarian was 84.3%; with OVCAR-3 ovarian it was 104%; with NCI/ADR-RES ovarian, 96.8%; in the test on T-47D breast, 70.1%; in the test with BT-549 breast it was 85.1%; in the test with MDA-MB-435 melanoma it was 97.1%. Besides, the growth in the test with SW-620 colon is 97.6%; in the test on MCF7 breast it was 82.4%; in the test with HCT-116 colon, 85.8%; in the test on HCC-2998 colon, 97.7%; with KM12 colon it was 97.6%.
As for `COc1ccc(C2c3cccn3-c3ccccc3N2C(C)=O)cc1` (stereo not drawn), the growth was 74% in the test with SR leukemia; 85.5% with RPMI-8226 leukemia; 125% with OVCAR-8 ovarian; 99.3% with OVCAR-5 ovarian; 126% in the test on OVCAR-4 ovarian; 101% in the test on SK-OV-3 ovarian. For the same compound, the growth in the test on IGROV1 ovarian is 74.3%; with OVCAR-3 ovarian, 95.3%; in the test with NCI/ADR-RES ovarian, 91.2%; in the test with T-47D breast, 103%; with BT-549 breast, 95.4%; with MDA-MB-435 melanoma, 57%. Further, the growth in the test with SW-620 colon was 85.5%; in the test on MCF7 breast it was 116%; in the test with HCT-116 colon, 97.8%; with HCC-2998 colon, 90.4%; with KM12 colon, 80.2%.
Consider `CN(C)N1C(=O)c2c(Cl)c(Cl)c(Cl)c(Cl)c2C1=O`, for which the growth in the test with SR leukemia is 87.5%; in the test with RPMI-8226 leukemia it was 97%; in the test with OVCAR-8 ovarian, 105%; in the test with OVCAR-5 ovarian, 115%; with OVCAR-4 ovarian, 111%; in the test on SK-OV-3 ovarian it was 106%. The growth was 122% in the test on OVCAR-3 ovarian; 99% in the test with HS 578T breast; 101% in the test with NCI/ADR-RES ovarian; 93% with T-47D breast; 129% in the test on BT-549 breast; 114% in the test on MDA-MB-435 melanoma. Moreover, the growth is 108% in the test on SW-620 colon; 95.7% in the test with MCF7 breast; 101% with HCT-116 colon; 102% with HCC-2998 colon; 113% in the test with KM12 colon.
Consider `COc1ccc(/C=C/c2nc3ccccc3c(=O)n2-c2ccc(C#Cc3ccc(C(C)(C)C)cc3)cc2C)c(OC)c1`, for which the growth in the test on SR leukemia was 42%; in the test on RPMI-8226 leukemia, 52%; in the test on OVCAR-8 ovarian, 110%; with OVCAR-5 ovarian it was 120%; with OVCAR-4 ovarian it was 97.9%; in the test with SK-OV-3 ovarian, 103%. Moreover, the growth with IGROV1 ovarian is 109%; with OVCAR-3 ovarian it was 87.5%; in the test with NCI/ADR-RES ovarian it was 105%; in the test with T-47D breast, 85.5%; in the test with BT-549 breast, 99.4%; with MDA-MB-435 melanoma it was 91.8%. For the same compound, the growth in the test on SW-620 colon was 86.7%; in the test on MCF7 breast, 105%; in the test with HCT-116 colon, 69%; in the test with HCC-2998 colon, 97.2%; in the test on KM12 colon, 88.1%.
As to `Nc1c(C(=O)C[C@@H](N)CO)ccc2c1C(=O)CCO2`, the growth was 30.7% in the test on SR leukemia; 19.2% in the test with RPMI-8226 leukemia; 35.8% with OVCAR-8 ovarian; 72.8% in the test on OVCAR-5 ovarian; 86.4% in the test with OVCAR-4 ovarian; 51.4% in the test on IGROV1 ovarian. Further, the growth in the test on OVCAR-3 ovarian is 23.5%; in the test on HS 578T breast, 110%; with NCI/ADR-RES ovarian it was 61.2%; with T-47D breast it was 33.6%; in the test on BT-549 breast, 41.9%; in the test on MDA-MB-435 melanoma it was 68.3%. For the same compound, the growth with SW-620 colon was 5.93% (active); in the test with MCF7 breast it was 22.5%; in the test on HCT-116 colon it was 37.9%; in the test with HCC-2998 colon, -5.53% (active); in the test with KM12 colon, 20.1%.
Regarding `O/N=C/c1ccncc1`, the growth is 107% with SR leukemia; 94% in the test with RPMI-8226 leukemia; 107% in the test on OVCAR-8 ovarian; 116% in the test with OVCAR-5 ovarian; 100% in the test with SK-OV-3 ovarian; 114% in the test with IGROV1 ovarian. For the same compound, the growth with OVCAR-3 ovarian is 113%; in the test with HS 578T breast it was 107%; with NCI/ADR-RES ovarian, 105%; in the test with T-47D breast it was 97.3%; with BT-549 breast, 117%; in the test on MDA-MB-435 melanoma, 100%. In addition, the growth was 102% in the test with SW-620 colon; 97.3% in the test on MCF7 breast; 118% with HCT-116 colon; 102% in the test with HCC-2998 colon; 105% with KM12 colon.
Consider `CS(=O)(=O)c1ccc(C(=O)N2N=C(c3ccccc3)CC2c2ccc3c(c2)OCO3)cc1` (stereo not drawn), for which the growth with SR leukemia is 90.9%; with RPMI-8226 leukemia, 95.7%; in the test on OVCAR-8 ovarian, 100%; in the test with OVCAR-5 ovarian, 100%; in the test on OVCAR-4 ovarian it was 99.3%; in the test on SK-OV-3 ovarian, 83.7%. The growth in the test on IGROV1 ovarian is 96.2%; in the test on OVCAR-3 ovarian, 106%; with NCI/ADR-RES ovarian it was 103%; in the test with T-47D breast, 78.5%; with BT-549 breast, 86.3%; in the test on MDA-MB-435 melanoma, 113%. The growth with SW-620 colon was 100%; in the test on MCF7 breast it was 84.1%; with HCT-116 colon it was 81.7%; in the test on HCC-2998 colon, 99.3%; with KM12 colon, 93.6%.
Consider `C[C@H](NC(=O)c1snnc1C1CC1)c1c(F)cccc1Cl`, for which the growth is 149% in the test on SR leukemia; 130% in the test on RPMI-8226 leukemia; 104% in the test on OVCAR-8 ovarian; 115% in the test with OVCAR-5 ovarian; 110% with OVCAR-4 ovarian; 113% with IGROV1 ovarian. Also, the growth was 114% with OVCAR-3 ovarian; 100% in the test with HS 578T breast; 97.8% with NCI/ADR-RES ovarian; 258% in the test on T-47D breast; 139% in the test with BT-549 breast; 106% in the test with MDA-MB-435 melanoma. The growth in the test on SW-620 colon was 106%; in the test with MCF7 breast, 98.7%; in the test on HCT-116 colon it was 122%; in the test with HCC-2998 colon, 95.7%; in the test with KM12 colon it was 114%.
In the case of `ClCCn1cnc2c(SCc3ccccc3Cl)ncnc21`, the growth is -21.5% (active) with SR leukemia; 7.3% (active) in the test with RPMI-8226 leukemia; 47.5% in the test on OVCAR-8 ovarian; 69.6% in the test on OVCAR-5 ovarian; 81.7% in the test with OVCAR-4 ovarian; 46.1% with SK-OV-3 ovarian. Moreover, the growth was 35.9% with OVCAR-3 ovarian; 53.2% in the test with HS 578T breast; 54.6% in the test with NCI/ADR-RES ovarian; 52.8% in the test on T-47D breast; 44.1% in the test with BT-549 breast; 37.5% in the test on MDA-MB-435 melanoma. For the same compound, the growth with SW-620 colon was 28.9%; with MCF7 breast, 21.6%; in the test with HCT-116 colon it was 32.8%; in the test with HCC-2998 colon it was 51.1%; in the test on KM12 colon, 34.8%.
